# Several values for one entry are separate records, joined by “and”; a condition that tells them apart may be missing. Equal entries are not always repeated. Results filed as inconclusive are left out. A call without a number means that no potency is given here. A number with no mark means an inactive call. Activity calls are given as the source filed them. Calls follow the shape of the dose curve; as a rule, active = well fitted curve in the direction sought with a large enough effect; inconclusive = small, poorly fitted or top-dose-only effect, or another doubt; inactive = no such curve, though single readings can be large; an effect the other way counts as inactive or inconclusive.
# How the values were obtained:
# Es-2 = assay: Primary qHTS to identify gynecologic anti-cancer compounds using libraries of approved drugs and bioactive compounds (AID 1345084); settings: Gynecologic cancer cell panel viability, ATPlite luminescence, 48 h; series mostly up to 57.5 µM; also: nearly all actives have a fitted effect of over 55% in size
# Outline: (§1)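 Cells, 1,000 per well, plated 16 h, then exposed 48 h at 37 C to compounds. Viability by ATPlite luminescence after 15 min at room temperature.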
# HeLa = assay: as above; settings: Gynecologic cancer cell panel viability, ATPlite luminescence, 48 h; series mostly up to 57.5 µM
# Outline: as §1
# Hek293T = assay: as above; settings: Gynecologic cancer cell panel viability, ATPlite luminescence, 48 h, control line for the selectivity index; series mostly up to 57.5 µM
# Outline: as §1
# JEG-3 = assay: as above; settings: Gynecologic cancer cell panel viability, ATPlite luminescence, 48 h; series mostly up to 57.5 µM
# Outline: as §1
# OV90 = assay: as above; settings: Gynecologic cancer cell panel viability, ATPlite luminescence, 48 h; series mostly up to 57.5 µM
# Outline: as §1
# PA-1 = assay: as above; settings: Gynecologic cancer cell panel viability, ATPlite luminescence, 48 h; series mostly up to 57.5 µM
# Outline: as §1
# SKOV3 = assay: as above; settings: Gynecologic cancer cell panel viability, ATPlite luminescence, 48 h; series mostly up to 57.5 µM
# Outline: as §1
# Tov-21-G = assay: as above; settings: Gynecologic cancer cell panel viability, ATPlite luminescence, 48 h; series mostly up to 57.5 µM
# Outline: as §1
# Tov112D = assay: as above; settings: Gynecologic cancer cell panel viability, ATPlite luminescence, 48 h; series mostly up to 57.5 µM
# Outline: as §1
# [1] = Drug repurposing screens with cells derived from glioblastoma tumor samples (AID 1345199); settings: GBM patient neurospheres viability, ATP luminescence, 48 h; also: nearly all actives have a fitted effect of over 40% in size
# Outline: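 Primary testing used CD133+ neurospheres from four GBM patients, seven concentrations, 48 h exposure and ATP-based viability; confirmation added three slower-growing patient lines.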
# [2] = at 91.6 µM (top of the series), tumour line B
# [3] = at 45.9 µM (top of the series), tumour line B
# [4] = at 45.9 µM (top of the series), tumour line D
# [5] = at 46 µM (top of the series), tumour line A
# [6] = at 91.6 µM (top of the series), tumour line D
# Potency is read from the fitted curve at half-maximal effect.
Compound,Potency (Es-2),Potency (HeLa),outcome (Hek293T),outcome (JEG-3),Potency (OV90),Potency (PA-1),outcome (SKOV3),Potency (Tov-21-G),Potency (Tov112D),Potency ([1]; tumour line A),"activity, negative = cell killing [1, 2]","activity, negative = cell killing [1, 3]","activity, negative = cell killing [1, 4]","activity, negative = cell killing [1, 5]","activity, negative = cell killing ([1]; at 91.6 µM (top of the series), tumour line A)","activity, negative = cell killing [1, 6]","activity, negative = cell killing ([1]; at 108 µM (top of the series), tumour line B)","activity, negative = cell killing ([1]; at 108 µM (top of the series), tumour line D)"
CN1C(=O)COc2c(C(=O)NC3CN4CCC3CC4)cc(Cl)cc21 (stereo not drawn),inactive,inactive,inactive,inactive,inactive,inactive,inactive,inactive,inactive,22.4 µM (active),–,–,–,–,–,–,–,–
CCC(CC)(CNC(=O)CCCO)c1cccc(OC)c1,inactive,inactive,inactive,inactive,inactive,inactive,inactive,inactive,inactive,–,–,–,–,–,–,–,–,–
CC(Cc1ccccc1)NCCn1cnc2c1c(=O)n(C)c(=O)n2C (stereo not drawn),inactive,inactive,inactive,inactive,inactive,inactive,inactive,inactive,inactive,31.6 µM (active),-19.2%,–,–,–,–,–,–,–
C[C@]12CC[C@H]3[C@@H](CC[C@@]45O[C@H]4C(O)=C(C#N)C[C@]35C)[C@H]1CC[C@H]2O,inactive,inactive,inactive,inactive,inactive,inactive,inactive,inactive,inactive,–,–,–,–,–,–,–,–,–
O=C1OC(c2ccc(O)c(S(=O)(=O)O)c2)(c2ccc(O)c(S(=O)(=O)O)c2)c2c(Br)c(Br)c(Br)c(Br)c21,inactive,inactive,inactive,inactive,inactive,inactive,inactive,inactive,inactive,–,–,-1.68%,0.706%,-10.6%,–,–,–,–
CN(C)CCc1c[nH]c2cccc(OP(=O)(O)O)c12,inactive,inactive,inactive,inactive,inactive,inactive,inactive,inactive,inactive,–,-11.6%,–,–,–,-30.1%,-12.3%,–,–
COc1ccc2c3c1O[C@H]1[C@H](O)CC[C@H]4[C@@H](C2)N(C)CC[C@@]341,inactive,inactive,inactive,inactive,inactive,inactive,inactive,inactive,inactive,–,-15.1%,–,–,–,–,-10.3%,–,–
COc1cccc([C@@]2(O)CCCC[C@@H]2CN(C)C)c1,inactive,inactive,inactive,inactive,inactive,inactive,inactive,inactive,inactive,–,–,-5.81%,6.21%,-29.2%,–,–,–,–
COC(=O)[C@@H](N)CCCN/C(N)=N/[N+](=O)[O-],inactive,inactive,inactive,inactive,inactive,inactive,inactive,inactive,inactive,–,–,0.524%,-1.49%,-15.6%,–,–,–,–
CCC(C)C(C)(COC(N)=O)COC(N)=O (stereo not drawn),inactive,inactive,inactive,inactive,inactive,inactive,inactive,inactive,inactive,–,–,–,–,–,–,–,–,–
C[C@]12CC[C@@H]3c4ccc(OC(=O)N(CCCl)CCCl)cc4CC[C@H]3[C@@H]1CC[C@@H]2OP(=O)(O)O,inactive,inactive,inactive,inactive,inactive,inactive,inactive,inactive,inactive,–,–,-5.05%,-6.53%,–,–,–,–,–
CC(Cc1ccccc1)N(C)Cc1ccco1 (stereo not drawn),inactive,inactive,inactive,inactive,inactive,inactive,inactive,inactive,inactive,–,–,–,–,–,–,–,–,–
C=CCC1(C(C)CC)C(=O)NC(=O)NC1=O (stereo not drawn),inactive,inactive,inactive,inactive,inactive,inactive,inactive,inactive,inactive,–,–,–,–,–,–,–,–,–
CN1C(=O)NC(=O)C(C)(C2=CCCCC2)C1=O (stereo not drawn),inactive,inactive,inactive,inactive,inactive,inactive,inactive,inactive,inactive,–,–,16.4% and -21.6%,3.59% and 4.39%,3.99%,–,–,–,–
c1ccc(N2CCNCC2)cc1,inactive,inactive,inactive,inactive,inactive,inactive,inactive,inactive,inactive,–,–,–,–,–,–,–,–,–
COc1cc(CCN)cc(OC)c1OC,inactive,inactive,inactive,inactive,inactive,inactive,inactive,inactive,inactive,–,–,–,–,–,–,–,-15.3%,5.13%
O=C1CN=C(c2ccccc2)c2cc([N+](=O)[O-])ccc2N1,inactive,inactive,inactive,inactive,inactive,inactive,inactive,inactive,inactive,–,–,-7.18%,-17.8%,–,–,–,–,–
Clc1ccc(C(c2ccc(Cl)cc2)C(Cl)(Cl)Cl)cc1,inactive,inactive,inactive,inactive,inactive,inactive,inactive,inactive,inactive,11.2 µM (active),–,–,–,–,–,–,–,–
C=C(C)[C@H]1CN[C@H](C(=O)O)[C@H]1CC(=O)O,inactive,inactive,inactive,inactive,inactive,inactive,inactive,inactive,inactive,–,–,-14.8%,-15.4%,–,–,–,–,–
C[C@]12CC[C@H]3[C@@H](CCC4=CC(=O)CC[C@@H]43)[C@@H]1CC[C@@H]2OC(=O)CCC1CCCCC1,inactive,11.2 µM (active),inactive,inactive,inactive,inactive,inactive,inactive,inactive,–,–,–,–,–,–,–,–,–
CC(=O)C1CCOC1=O (stereo not drawn),inactive,inactive,inactive,inactive,inactive,inactive,inactive,inactive,inactive,–,–,–,–,–,–,–,–,–

# From PubChem BioAssay (NCATS)
